Data on 34 molecules can be found in PubChem BioAssay (EPA / NIEHS).

Several values for one entry are separate records, joined by “and”; a condition that tells them apart may be missing. Identical values can stand only once. Activity calls are given as the source filed them. How the source made its calls: active means hit-call score of the fitted dose curve at least 0.9, where 1 is the maximum; inactive means score below 0.9.

The first test in a line: CCTE_Shafer_MEA_acute_firing_rate_mean: CCTE's Neural Acute Assay for Mean Firing Rate, Shafer Lab (AID 2284009).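 Further: analyzed for loss of signal so actives lower firing rate relative to DMSO.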 The gist of the method: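 Read-out: well-mean spike rate (spikes/recording length/electrodes), % change from 40 min pre-dose baseline to 40 min with compound. Rat cortical cultures, DIV 13 or 15, 37 C; 0.03-40 uM; DMSO as negative control.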
As to `O=C(O)c1ccccc1C(c1ccc(O)cc1)c1ccc(O)cc1`, the molecule was called inactive.

Regarding `CC#C[C@]1(O)CC[C@H]2[C@@H]3CCC4=CC(=O)CCC4=C3[C@@H](c3ccc(N(C)C)cc3)C[C@@]21C`, the AC50 is 1.74 µM (active) and 2.84 µM (active). Still for that read-out and setting: the figure for `CC(=O)NC1(c2cccc(F)c2)CCN(CC[C@@]2(c3ccc(Cl)c(Cl)c3)CN(c3ccccc3)C(=O)CO2)CC1` is 1.47 µM (active). Consider `CCc1ccc(CCOc2ccc(CC3SC(=O)NC3=O)cc2)nc1` (stereo not drawn), for which the molecule was classed as inactive.

A short description of a further test: CCTE_Harrill_HTTr_Viability_MCF7: CCTE's 6-hour Cell Viability Assessment for the High-Throughput Transcriptomics (HTTr) Platform, in MCF-7 cells cultured in DMEM + 10% fetal bovine serum, Harrill Lab (AID 2284010). In outline: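 MCF-7 cells in DMEM + 10% FBS, 384-well, exposed 6 h to an eight-point dilution series. Membrane integrity scored by high-content imaging of propidium iodide exclusion; bidirectional fit versus DMSO.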
With `C#C[C@]1(O)CC[C@H]2[C@@H]3CCC4=CC(=O)CC[C@@H]4[C@H]3CC[C@@]21C`, the result was inactive.

With `O=C(O)c1ccccc1C(c1ccc(O)cc1)c1ccc(O)cc1`, the outcome was inactive.

Take `CC(C)(C)CC(C)(C)c1ccc(O)c(-n2nc3ccccc3n2)c1`: the outcome was inactive. As to `COCC(C)O` (stereo not drawn), the result was inactive.

As for `CC(C)(C)c1cccc(C(C)(C)C)c1O`, the result was inactive. As for `OC1CCCCC1`, the outcome was inactive. Take `CC[C@H](C)[C@@H](C(=O)O)n1sc2ccccc2c1=O`: the result was inactive. `CCCCOCCO`: the outcome was inactive.

On to `CCOC(=O)CC(O)(CC(=O)OCC)C(=O)OCC`, for which the result was inactive.

In the case of `O=C(OCCOCCOC(=O)c1ccccc1)c1ccccc1`, the outcome was inactive. For `CC#C[C@]1(O)CC[C@H]2[C@@H]3CCC4=CC(=O)CCC4=C3[C@@H](c3ccc(N(C)C)cc3)C[C@@]21C`, the outcome was inactive. The same measure, in the same setting: the same measure for `c1ccc2cc3c(ccc4ccccc43)cc2c1`: “inactive”; for `Cc1cc(C)c(O)c(C)c1`: “inactive”; for `CC(O)CO` (stereo not drawn): “inactive”. `OCCC(F)(F)C(F)(F)C(F)(F)C(F)(F)C(F)(F)C(F)(F)F`: the outcome was inactive. As to `CC(=O)NC1(c2cccc(F)c2)CCN(CC[C@@]2(c3ccc(Cl)c(Cl)c3)CN(c3ccccc3)C(=O)CO2)CC1`, the result was inactive. The same measure, in the same setting: the entry for `CCC(C)(C)C1CCC(O)CC1` (stereo not drawn) is “inactive”. Same read-out and setting: the entry for `CCCCC(CC)COC(=O)CCCCC(=O)OCC(CC)CCCC` (stereo not drawn) is “inactive”. On the same count and under the same terms, the entry for `CC1=C(/C=C/C(C)=C/C=C/C(C)=C/C(=O)O)C(C)(C)CCC1` is “inactive”; for `COC(=O)CCCCC(=O)OC` it is “inactive”.

`CCCCCCC(=O)O`: the outcome was inactive. On the same count and under the same terms, the entry for `CCc1ccc(CCOc2ccc(CC3SC(=O)NC3=O)cc2)nc1` (stereo not drawn) is “inactive”; for `O=C1OC2(c3ccccc31)c1cc(Br)c(O)c(Br)c1Oc1c2cc(Br)c(O)c1Br` it is “inactive”.

Turning to `CCCCCCCC(=O)O`, the outcome was inactive. On the same count and under the same terms, the entry for `C[C@@H]1C[C@H]2[C@@H]3CCC4=CC(=O)C=C[C@]4(C)[C@@]3(F)[C@@H](O)C[C@]2(C)[C@@]1(O)C(=O)COP(=O)(O)O` is “inactive”.

Turning to `CC(O)C(=O)O` (stereo not drawn), the outcome was inactive. Turning to `C=C(C)C(=O)OCCC(F)(F)C(F)(F)C(F)(F)C(F)(F)C(F)(F)C(F)(F)F`, the result was inactive. In the case of `c1ccc2c(c1)Cc1ccccc1-2`, the outcome was inactive. For the molecule `CCCCCCCCOC(=O)CCCCCCCCC(=O)OCCCCCCCC`, the result was inactive. The same measure, in the same setting: the entry for `CCCCC(CC)COC(=O)CCCCC(=O)OCc1ccccc1` (stereo not drawn) is “inactive”. On to `CCCCCCCCC(=O)O`, for which the result was inactive. On to `CCN(CC)CCNc1ccc(CNC=O)c2sc3ccc(OC)cc3c(=O)c12`, for which the outcome was inactive.

On to `COc1ccc([N+](=O)[O-])cc1N`, for which the outcome was inactive. Same read-out and setting: the same measure for `Oc1cccc(O)c1`: “inactive”.

One may read the AC50 as the concentration giving half of the maximal activity seen.
